Sampled rows, rich in hits. Any-hit rate of the full collection: about 6%.
Sfp inh – blocks B. subtilis Sfp PPTase activity. Q9F4F7. Biochemical Sfp PPTase activity, qHTS. Potency, µM, hits mostly inhibitors. 310,000 tested, 3.5% active. AID 1490;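 further: the enzyme is Sfp with the accession as filed and its product quenches rhodamine fluorescence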
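With Hepes-Na pH 7.6 buffer containing 10 mM MgCl2, Sfp (15 nM) modified BHQ-2-YbbR (12.5 uM) using rhodamine-CoA (5 uM). Two reads 30 minutes apart at 525/598 nm yielded each well's rate.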
PLK1 PBD block – blocks phosphopeptide binding to human PLK1 polo-box domain | Plk1 PBD binding of FITC phosphopeptide, fluorescence polarization | P53350 | 360,000 tested, 2.8% active | Potency, µM, most hits filed as inhibitors; further: series mostly up to about 57 µM; nearly all actives have a fitted effect of over 65% in size
Tau fluor cs – counter-screen for tau fibril formation inhibitors. AID 1463. 280,000 tested, 0.93% active. Potency, µM (series often up to 57.7 µM). tau K18 P301L Alexa594 fluorescence, heparin fibrillization; further: nearly all actives have a fitted effect of over 55% in size
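Human tau K18 P301L (15 uM unlabeled, 0.24 uM Alexa 594-labeled) in 100 mM sodium acetate pH 7 with 20 uM heparin, 6 hr at 37 C. ThT 30 uM added, 1 hr ambient; Alexa 594 FP and total fluorescence read at 555/632 nm.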
VDR inhibitor – vitamin D3 receptor (human) inhibition; VDR-SRC2-3 peptide fluorescence polarization, 2 h; 400,000 tested, 0.93% active; AID 504847; Potency, µM, hits mostly inhibitors; P11473
Target sequence (P11473 whole entry, looked up): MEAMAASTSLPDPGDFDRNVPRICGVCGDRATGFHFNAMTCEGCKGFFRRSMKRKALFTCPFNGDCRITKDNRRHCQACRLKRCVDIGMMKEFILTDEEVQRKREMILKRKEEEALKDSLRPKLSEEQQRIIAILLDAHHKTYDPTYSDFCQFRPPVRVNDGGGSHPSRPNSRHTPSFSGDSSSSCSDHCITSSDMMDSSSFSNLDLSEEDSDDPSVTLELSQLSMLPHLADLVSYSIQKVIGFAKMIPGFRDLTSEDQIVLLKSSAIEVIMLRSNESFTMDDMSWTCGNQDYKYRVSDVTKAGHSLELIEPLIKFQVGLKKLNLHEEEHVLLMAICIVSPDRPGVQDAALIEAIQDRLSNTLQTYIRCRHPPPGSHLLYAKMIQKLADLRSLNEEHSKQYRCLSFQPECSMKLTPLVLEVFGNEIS
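Two reagent solutions held at 4 deg C in the dark were dispensed, compounds pinned at 23 nl, and the mixture incubated 2 h at room temperature. Read-out: fluorescence polarization of VDR–SRC2-3 peptide binding.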
Tau fibril ThT – inhibitors of human tau fibril formation, thioflavin T binding; Potency, µM (series often up to 57.4 µM), most hits filed as inhibitors; 270,000 tested, 2.1% active; P10636; recombinant tau K18 P301L (four-repeat tau fragment), heparin-induced fibrillization, ThT fluorescence; AID 1460; further: nearly all actives have a fitted effect of over 55% in size
Target sequence (P10636 561-689 P618L limits assumed): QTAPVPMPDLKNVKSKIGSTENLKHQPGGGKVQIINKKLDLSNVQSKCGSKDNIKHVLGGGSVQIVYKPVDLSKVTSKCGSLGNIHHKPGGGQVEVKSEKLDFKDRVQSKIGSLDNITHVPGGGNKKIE
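In this qHTS, human K18 P301L tau is incubated with compound and heparin for 6 hr at 37 C, and Thioflavin T fluorescence then reports fibril load.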
Tau fibril FP – tau fibrillization inhibition (FP). Potency, µM (top dose mostly 57.7 µM), most hits filed as inhibitors. P10636. K18 P301L tau heparin fibrillization, Alexa594 FP, 6 h. 280,000 tested, 0.39% active; further: nearly all actives have a fitted effect of over 55% in size
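Compound effects on tau fibrillization are measured by Alexa 594 fluorescence polarization (ex 555, em 632 nm). K18 P301L tau is used at 15 uM with 0.24 uM labeled tracer, and 20 uM heparin induces aggregation over 6 hr at 37 C.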
Large screens that a line does not name were inactive; [ ] = dose if it differs, or a comment. The call rests on the fitted dose curve; in most records, active means well fitted curve in the direction sought with a large enough effect; inconclusive means small, poorly fitted or top-dose-only effect, or another doubt; inactive means no such curve, though single readings can be large; an effect the other way counts as inactive or inconclusive.

C=C(C)C(=O)N1CC2(CC(c3cccc(NC(=O)/C=C\C=C/C)c3)=NO2)C[C@H]1C(N)=O (stereo partly drawn)	Sfp inh 20µM, PLK1 PBD block 24µM, VDR inhibitor 89µM
c1ccc(N(c2ccccc2)c2nc(N3CCCC3)nc(-n3ccnc3)n2)cc1	Sfp inh 45µM, Tau fibril ThT inconclusive
CCN(CC)CCNC(=O)c1ccc(NC(=O)c2cn(-c3ccccc3)nc2-c2cccs2)cc1	Sfp inh inconclusive, Tau fluor cs inconclusive, Tau fibril FP 10µM
O=C1CC(c2nnc(Cc3ccc(F)cc3)o2)CN1c1ccccc1 (stereo not drawn)	Tau fibril FP inconclusive (no result: Sfp inh, PLK1 PBD block)
CCOc1ccc(NS(=O)(=O)c2ccc3c(c2)NC(=O)CCS3)cc1	none (no result: Sfp inh, PLK1 PBD block)
CC(NC(=O)Cn1ccsc1=N)C12CC3CC(CC(C3)C1)C2 (stereo not drawn)	PLK1 PBD block 7.5µM
COc1cccc(NC(=O)C2CCCN(c3ncnc4onc(-c5ccc(F)cc5)c34)C2)c1 (stereo not drawn)	Tau fluor cs inconclusive (no result: Sfp inh, PLK1 PBD block)
CCOc1cc(CNc2ccc(O)cc2)cc(Br)c1OCc1ccccc1	Tau fluor cs 8.9µM[quencher], Tau fibril ThT inconclusive (no result: Sfp inh, PLK1 PBD block)
O=C(NCc1ccc(Cl)cc1)C1CCC(CNS(=O)(=O)c2ccccc2)CC1 (stereo not drawn)	none
CC(C)c1ccc(-n2cccc2/C=C2/C(=N)N3C=CSC3=NC2=O)cc1	Tau fibril ThT inconclusive
Oc1ccc(Cl)cc1-c1cc(-c2ccco2)[nH]n1	Sfp inh 50µM, PLK1 PBD block 5.3µM, Tau fluor cs inconclusive, Tau fibril FP inconclusive
Cn1ccc2c(-c3cccc(C=O)c3)cc3c(c21)C1CCC3O1 (stereo not drawn)	none (no result: Sfp inh, Tau fluor cs, VDR inhibitor, Tau fibril ThT, Tau fibril FP)
N#C/C(=C\c1ccc(-c2ccc(Cl)c(C(=O)O)c2)o1)c1nc2ccccc2[nH]1	Tau fluor cs inconclusive, Tau fibril ThT inconclusive (no result: Sfp inh, PLK1 PBD block)
Cc1nc(SCC(=O)NC(=O)NC2CCCCC2)nc(C)c1C	Sfp inh 50µM, Tau fibril FP inconclusive
COc1ccc(N2C(=O)[C@@H]3[C@H](C2=O)[C@H]2c4ccccc4C=CN2[C@@H]3C(C)=O)cc1	PLK1 PBD block inconclusive, Tau fibril ThT 16µM, Tau fibril FP inconclusive
CCOC(=O)CCCc1ccc(/C(C)=N/NC(N)=S)cc1	Sfp inh 56.2µM, VDR inhibitor inconclusive (no result: Tau fibril ThT)
COc1cccc(N2CCN(C(=O)CN3C(=O)COc4ccc(S(=O)(=O)N5CCC(C)CC5)cc43)CC2)c1	none (no result: Sfp inh, PLK1 PBD block)
CC(=O)OCC(=O)[C@@]1(O)CCC2C3CC[C@H]4CC(O)CC[C@@]4(C)C3C(=O)C[C@]21C (stereo partly drawn)	none (no result: PLK1 PBD block)
C=CCn1c(O)c(C2=c3ccccc3=NC2=O)sc1=Nc1ccc(O)cc1	Tau fluor cs 12.6µM[quencher], Tau fibril ThT 12.6µM, Tau fibril FP inconclusive
COc1ccccc1/C=N/NC(=O)c1cccc2ccccc12	PLK1 PBD block 15µM, VDR inhibitor 79.4µM (no result: Tau fluor cs, Tau fibril ThT, Tau fibril FP)
C/C=C(\C)C(=O)N1CC2(CC(c3cccc(NC(=O)CC(c4ccccc4)c4ccccc4)c3)=NO2)C[C@H]1C(N)=O (stereo partly drawn)	none (no result: PLK1 PBD block, VDR inhibitor)
O=C(c1cccs1)[C@@H]1[C@@H]2C(=O)N(Cc3ccc4c(c3)OCO4)C(=O)[C@@H]2C2c3ccccc3C=CN21 (stereo partly drawn)	Tau fluor cs inconclusive, Tau fibril ThT 22µM, Tau fibril FP inconclusive (no result: PLK1 PBD block, VDR inhibitor)
COc1ccc(-c2nc3scc(CCNS(=O)(=O)c4c(C)cc(C)cc4C)n3n2)cc1OC	none (no result: Sfp inh, PLK1 PBD block)
CCOc1c2c(c(-c3ccc4c(c3)OCO4)c3cc(OC)c(OC)cc13)C(=O)OC2	none (no result: Sfp inh, PLK1 PBD block, Tau fluor cs, Tau fibril ThT, Tau fibril FP)
Cc1ccc(-c2nc(-c3cccs3)c(-c3cccs3)[nH]2)cc1	Tau fluor cs inconclusive (no result: Sfp inh, PLK1 PBD block)
NC(=O)C1CCCN(C(=O)c2ccc3c(c2)NC(=O)CS3)C1 (stereo not drawn)	none (no result: Sfp inh, Tau fluor cs, Tau fibril ThT, Tau fibril FP)
CC[C@@]1(c2ccccc2C)C(=O)N(C(=O)OC)N1C(=O)OC	Sfp inh inconclusive, PLK1 PBD block 11µM, VDR inhibitor inconclusive (no result: Tau fluor cs, Tau fibril ThT, Tau fibril FP)
Cn1cnc([N+](=O)[O-])c1S(=O)(=O)Oc1ccccc1	PLK1 PBD block inconclusive, VDR inhibitor 25µM (no result: Sfp inh, Tau fluor cs, Tau fibril ThT, Tau fibril FP)
COc1ccc2c(c1)C(=O)[C@H](OC(=O)Nc1ccc(OC(F)F)cc1)[C@@H](c1ccc(OC)c(Br)c1)O2	Tau fibril ThT inconclusive (no result: PLK1 PBD block)
O=C(Nc1cc(Cl)cc(Cl)c1)c1ccc(F)c(S(=O)(=O)N2CCN(c3ccccc3F)CC2)c1	Tau fibril FP 20µM (no result: Sfp inh, PLK1 PBD block)
COc1cc(-c2nc3ccccc3s2)ccc1O	Tau fluor cs inconclusive, Tau fibril ThT inconclusive

Compound activity as filed in PubChem BioAssay.
